GPR32 ag = agonists of human resolvin D1 receptor DRV1 (GPR32); CHO-K1 GPR32 beta-arrestin PathHunter luminescence, 90 min; zero percent set by DMSO-only wells; activation, % at 76.9 µM; 48,000 compounds, 2.5% hits; AID 1346428;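 active = activation of at least 60% and not above a set upper limit, about 1 call in 100 departs from these limits; inconclusive = activation of 40% to 60%, or above that upper limit; inactive = activation under 40%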; note: 0% is about no effect
Target sequence (O75388 whole entry, looked up): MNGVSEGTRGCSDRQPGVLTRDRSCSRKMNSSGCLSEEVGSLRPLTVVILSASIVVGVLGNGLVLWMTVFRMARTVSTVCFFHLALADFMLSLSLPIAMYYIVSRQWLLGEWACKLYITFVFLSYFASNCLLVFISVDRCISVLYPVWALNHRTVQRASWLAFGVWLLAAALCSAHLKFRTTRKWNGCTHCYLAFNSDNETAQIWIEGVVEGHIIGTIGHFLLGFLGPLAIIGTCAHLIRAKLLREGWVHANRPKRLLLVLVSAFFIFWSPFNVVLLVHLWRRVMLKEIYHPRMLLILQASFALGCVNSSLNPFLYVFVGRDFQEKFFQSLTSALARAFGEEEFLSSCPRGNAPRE
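Using DMSO wells as EC0, agonist-induced signal was taken as chemiluminescence from beta-Gal reconstituted upon beta-arrestin recruitment to GPR32 in CHO-K1 cells after 90 min compound treatment.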
GALK inhibitor = GALK (human) enzyme inhibition | P51570 | recombinant GALK, Kinase-Glo ATP luminescence, 1 h | Potency, µM (highest dose often 57.5 µM), for inactives: at the highest dose activity, negative = inhibition, usual class: inhibitors | 44,000 tested, under 10 active | AID 1347072;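 note: plate controls were full GALK reaction for no effect and reaction lacking GALK for full effect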
Target sequence (P51570 whole entry, looked up): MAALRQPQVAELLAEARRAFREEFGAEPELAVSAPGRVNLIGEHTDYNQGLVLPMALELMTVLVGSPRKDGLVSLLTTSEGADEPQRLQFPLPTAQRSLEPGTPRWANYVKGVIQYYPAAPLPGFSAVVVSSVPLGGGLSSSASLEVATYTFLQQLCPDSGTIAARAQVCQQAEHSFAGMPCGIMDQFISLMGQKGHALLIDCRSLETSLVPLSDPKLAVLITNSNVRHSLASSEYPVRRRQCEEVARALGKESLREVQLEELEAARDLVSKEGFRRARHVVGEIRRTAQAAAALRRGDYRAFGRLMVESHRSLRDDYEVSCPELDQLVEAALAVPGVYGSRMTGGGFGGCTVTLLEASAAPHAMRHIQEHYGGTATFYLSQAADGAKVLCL
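Reactions with and without enzyme served as controls. GALK at 5 nM phosphorylates 100 uM galactose using 35 uM ATP (HEPES pH 8.0, Mg2+) for 1 h at RT, with luminescence read 10 min after adding Kinase-Glo Plus.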
B2AR arrestin ag = ADRB2 beta-arrestin recruitment; HTLA Tango cells, beta-arrestin recruitment, luciferase luminescence, 18 h; 44,000 tested, under 10 active; P07550; AID 1347077; Potency, µM (doses to about 46.1 µM), hits mostly activators;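 note: potency is the fitted concentration of half-maximal effect; 0% = DMSO and full agonism = EC100 isoproterenol or metaproterenol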
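Tango cell line, 1% FBS DMEM; cpd titration up to 46 microM; 18 hr, 37 degrees C, 5% CO2. Luciferin/ATP substrate mix added, 15 min RT, luminescence. %Activity, CRC fitting, curve-class categorization.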
NTMT1 inhibitor = blocks human N-terminal methyltransferase 1 activity. NTMT1 MTase-Glo SAH luminescence, purified enzyme. AID 1645870. 59,000 compounds, 2.5% hits. Potency, µM (series often up to 114 µM), for the others: at the highest dose activity change, negative = inhibition, usual class: inhibitors. Q9BV86;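 note: potency is the fitted concentration of half-maximal effect; plate controls were DMSO vehicle for no effect and no enzyme for full effect; nearly all actives have a fitted effect of over 65% in size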
GALC G270D act = galactocerebrosidase G270D activity enhancement, cell-based. 145M-Twi-hGALC-G270D cells, HMU-beta-Gal fluorescence, 48 h. Potency, µM (doses to about 57.5 µM), usual class: activators. 45,000 compounds, 0.1% hits. AID 1159614; note: potency is the fitted concentration of half-maximal effect; 0% is about no effect; nearly all actives have a fitted effect of over 65% in size
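qHTS, 1536-well; 145M-Twi-hGALC-G270D cells (WT line also made) in DMEM/F12 + 10% FBS; compound incubation on live cells; HMU-β-gal 0.1 mM final, pH 5.2, NaTC; carbonate stop; fluorescence increase = enhanced residual activity.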
TSG101-PTAP inh = TSG101-PTAP interaction inhibition, HIV-1 budding | Q99816 | 44,000 tested, under 10 active | AID 1347069 | Fluorescence polarization, FITC-PTAP peptide/Tsg101, 20 min | Potency, µM (doses to about 115 µM), usual class: inhibitors; note: potency is the fitted concentration of half-maximal effect; 0% is about no effect
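Compounds pinned into 10 uM Tsg101 binding domain, then 50 nM FITC-PTAP peptide added in pH 7.5 HEPES buffer; FP read after 20 min, room temperature. Total S+P intensity flags fluorescent compounds; active cut-off <25 µM, efficacy <60%.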
DYRK1A inh = blocks recombinant human DYRK1A kinase activity | shares compounds with NTMT1 inhibitor | recombinant DYRK1A, Kinase-Glo ATP depletion luminescence | Potency, µM (series often up to 76.9 µM), for inactives: at the top dose activity change, negative = inhibition, most hits filed as inhibitors | 100 compounds, 80% hits | AID 2705
CLK4 KinaseGlo = inhibits human CLK4 kinase in Kinase-Glo confirmation | shares compounds with NTMT1 inhibitor | AID 493204 | recombinant Clk4, Kinase-Glo ATP luminescence, 4.5 h | Potency, µM (top dose mostly 76.9 µM), without a hit: at the top dose activity, negative = inhibition, hits mostly inhibitors | 90 compounds, 90% hits
Sfp qHTS opt = inhibitors of Bacillus subtilis Sfp PPTase, optimization followup; shares compounds with NTMT1 inhibitor; purified Sfp PPTase enzyme activity, qHTS; Potency, µM (doses to about 114 µM), for inactives: top-dose activity change, negative = inhibition, hits mostly inhibitors; 230 compounds, 78% hits; AID 540350
Bsub HM489 growth = Sfp PPTase inhibitors: growth inhibition of B. subtilis HM489 | shares compounds with NTMT1 inhibitor | B. subtilis HM489 (acpS-) growth, BacTiter-Glo, 5 h | Potency, µM (series often up to 114 µM), without a hit: at the top dose activity change, negative = inhibition, actives largely listed as inhibitors | 220 compounds, 50% hits
Sfp PPTase gel = inhibits B. subtilis Sfp PPTase in gel assay; shares compounds with NTMT1 inhibitor; purified Sfp PPTase, gel-based product detection; Potency, µM (series often up to 250 µM), for inactives: at the highest dose activity change, negative = inhibition, actives largely listed as inhibitors; 220 compounds, 54% hits; AID 540355
Sfp gel = inhibits B. subtilis Sfp PPTase in gel-based assay; shares compounds with NTMT1 inhibitor; purified Sfp PPTase, gel-based product detection; Potency, µM (titrated, usually from 250 µM), for inactives: at the top dose activity change, negative = inhibition, actives largely listed as inhibitors; 45 compounds, 90% hits
Sfp SAR2 = inhibits B. subtilis Sfp PPTase in second SAR round; shares compounds with NTMT1 inhibitor; purified Sfp enzyme, PPTase activity, qHTS; Potency, µM (top dose mostly 57.1 µM), inactives show top-dose activity change, negative = inhibition, hits mostly inhibitors; 230 compounds, 87% hits; AID 602370
hGST ctr = counter-screen for Sfp PPTase inhibitors: hGST A1-1 inhibition; AID 602391; 55 tested, under 10 active; shares compounds with NTMT1 inhibitor; hGST A1-1 enzyme activity counter-screen, qHTS; Potency, µM (titrated, usually from 114 µM), inactives show at the top dose activity change, negative = inhibition, most hits filed as inhibitors
HSD17B4 inh = counter-screen for HPGD inhibitors: human HSD17B4 inhibition; AID 743187; 230 compounds, 10% hits; Potency, µM (doses to about 57.1 µM), inactives show at the highest dose activity change, negative = inhibition, actives largely listed as inhibitors; shares compounds with NTMT1 inhibitor; purified HSD17B4, estradiol/NAD+, NADH fluorescence
ALDH1A1 inh = ALDH1A1 (human) inhibition, HPGD counter-screen | shares compounds with NTMT1 inhibitor | recombinant ALDH1A1, NADH fluorescence, propionaldehyde/NAD+ | Potency, µM (titrated, usually from 57.1 µM), for inactives: top-dose activity change, negative = inhibition, usual class: inhibitors | 230 compounds, 93% hits
* = called active by the depositor; i = inactive; ? = inconclusive; . = not tested or not shown; [ ] = remark or other dose. Shown are actives, neighbours in structure and some others; about 3.6% of the full set was active somewhere. Unless noted, calls come from the whole dose curve; as a rule, active = well fitted curve in the direction sought with a large enough effect; inconclusive = small, poorly fitted or top-dose-only effect, or another doubt; inactive = no such curve, though single readings can be large; an effect the other way counts as inactive or inconclusive.

SMILES	GPR32 ag	GALK inhibitor	B2AR arrestin ag	NTMT1 inhibitor	GALC G270D act	TSG101-PTAP inh	Sfp qHTS opt	Bsub HM489 growth	Sfp PPTase gel	Sfp SAR2	HSD17B4 inh	ALDH1A1 inh	others
OCc1ccc(-c2ccc3ncnc(NCCc4cnc[nH]4)c3c2)o1	.	.	.	?	.	.	.	.	.	.	.	.	DYRK1A inh=23µM*
CCc1ccc(NC(=O)Cn2nnc(-c3ccccc3N)n2)cc1	62*	4%	i	2%	i	i	.	.	.	.	.	.
Cc1oc2ncnc(N3CCOCC3)c2c1C(=O)N(Cc1ccccc1)C(C)C	-13	1%	i	?	i	i	.	.	.	.	.	.
COC(=O)c1ccnc(NC(=S)N2CCN(c3cccc(C(F)(F)F)c3)CC2)c1	.	.	.	.	.	.	26µM*	17µM*	40µM*	11µM*	17µM*	12µM*
Cc1cccc(NC(=S)N2CCN(c3cccc(C(F)(F)F)c3)CC2)c1	.	.	.	.	.	.	4%	15%	1%	-20%	?	1.5µM*
Cc1ccnc(NC(=S)NCCNc2cccc(C(F)(F)F)c2)c1	.	.	.	?	.	.	?	?	-18%	6.5µM*	6.1µM*	19µM*
COc1ccc(Cl)cc1NC(=O)COc1cccc2c(=O)n(C)ccc12	-3	-1%	i	-6%	i	i	.	.	.	.	.	.
CCOC(=O)c1ccc(-c2ccc3ncnc(NCCc4cnc[nH]4)c3c2)o1	.	.	.	?	.	.	.	.	.	.	.	.	DYRK1A inh=1.6µM*
Cc1ccnc(NC(=S)N2CCN(c3cccc(C(F)(F)F)c3)C[C@@H]2C)c1	.	.	.	.	.	.	5.9µM*	47µM*	?	11µM*	6%	24µM*
CCN1CCN(Cc2ccc(-c3cc4c(NC(C)c5ccccc5)ncnc4[nH]3)cc2)CC1 (stereo not drawn)	.	.	.	14µM*	.	.	.	.	.	.	.	.
COc1ccccc1-n1cnc2cc(C(=O)N3CCCCC3)ccc21	.	.	.	11%	.	.	.	.	.	.	.	.
COC(=O)c1ccc2c(c1)N(CC(=O)Nc1ccc(OC)c(Cl)c1)C(=O)c1ccccc1S2	-5	0%	i	4%	i	i	.	.	.	.	.	.
CN1CCN(c2nc(-c3ccc(C(=O)NC4(C(=O)NCC#N)CCCCC4)cc3)cs2)CC1	.	.	.	-1%[57.5 µM]	.	.	.	.	.	.	.	.
Cc1ccc(OCCn2c(CCNC(=O)c3ccc4ccccc4c3)nc3ccccc32)cc1	.	.	.	1%[57.5 µM]	.	.	.	.	.	.	.	.
CCOC(=O)c1ccc(-c2ccc3ncnc(NCc4ncc[nH]4)c3c2)o1	.	.	.	-1%	.	.	.	.	.	.	.	.	DYRK1A inh=2.3µM*
Cc1ccc2nc3sc(C(=O)NCCN4CCOCC4)cc3cc2c1	.	.	.	0%[57.5 µM]	.	.	.	.	.	.	.	.
CCc1nonc1NC(=O)c1oc2ccc(C)cc2c1C	3	7%	i	0%	i	i	.	.	.	.	.	.
Cc1ccnc(NC(=S)N2CCN(c3cccc(C(F)(F)F)n3)CC2)c1	.	.	.	?	.	.	1.5µM*	30µM*	7.9µM*	0.73µM*	-26%	22µM*
CC(=O)c1ccc(N2CCN(C(=O)c3ccc4c(c3)CC(=O)N4)CC2)cc1	.	.	.	-3%	.	.	.	.	.	.	.	.
CC(C)NC[C@H](O)COc1cccc2ccccc12	-3	.	.	.	.	.	.	.	.	.	.	.
Cc1cc(C)nc(/N=C(\NC#N)N2CCN(c3cccc(C(F)(F)F)c3)CC2)c1	.	.	.	3%	.	.	?	42µM*	?	?	-9%	24µM*
Cc1cc(NS(=O)(=O)c2ccc(NC(=O)Cc3ccc(Cl)cc3)cc2)no1	.	.	.	10%[57.5 µM]	.	.	.	.	.	.	.	.
FC(F)(F)c1cnc(N2CCN(C(=S)Nc3cc(Cl)ccn3)CC2)c(Cl)c1	.	.	.	?	.	.	9.4µM*	12µM*	?	1.3µM*	-26%	3.8µM*
O=C(CCCc1ccc2cccnc2n1)NCc1cc(-c2ccc(F)c(C(F)(F)F)c2)no1	.	.	.	-9%[57.5 µM]	.	.	.	.	.	.	.	.
CCCCCN=C(N)NN=Cc1c[nH]c2ccc(OC)cc12	.	.	.	10%[57.5 µM]	.	.	.	.	.	.	.	.
Cc1ccnc(NC(=S)N2CCN(c3cc(F)cc(Cl)c3)CC2)c1	.	.	.	.	.	.	1.2µM*	15µM*	10µM*	1.6µM*	-21%	7.6µM*
